Data reported in paper PMC4336329 (PLoS ONE, 2015).
The whole screen tested about 310,000 compounds, of which about 2,200 (0.71%) showed an effect of 50% or more. Effects have a minus sign here. The full list was thinned out, with strong results kept by preference.

biological target: human ether-à-go-go-related gene (hERG) potassium channel (human, UniProt Q12809); experiment: primary screen, population patch clamp on CHO cells stably expressing hERG; higher = less effect of the substance
Sequence (Q12809 whole entry, looked up): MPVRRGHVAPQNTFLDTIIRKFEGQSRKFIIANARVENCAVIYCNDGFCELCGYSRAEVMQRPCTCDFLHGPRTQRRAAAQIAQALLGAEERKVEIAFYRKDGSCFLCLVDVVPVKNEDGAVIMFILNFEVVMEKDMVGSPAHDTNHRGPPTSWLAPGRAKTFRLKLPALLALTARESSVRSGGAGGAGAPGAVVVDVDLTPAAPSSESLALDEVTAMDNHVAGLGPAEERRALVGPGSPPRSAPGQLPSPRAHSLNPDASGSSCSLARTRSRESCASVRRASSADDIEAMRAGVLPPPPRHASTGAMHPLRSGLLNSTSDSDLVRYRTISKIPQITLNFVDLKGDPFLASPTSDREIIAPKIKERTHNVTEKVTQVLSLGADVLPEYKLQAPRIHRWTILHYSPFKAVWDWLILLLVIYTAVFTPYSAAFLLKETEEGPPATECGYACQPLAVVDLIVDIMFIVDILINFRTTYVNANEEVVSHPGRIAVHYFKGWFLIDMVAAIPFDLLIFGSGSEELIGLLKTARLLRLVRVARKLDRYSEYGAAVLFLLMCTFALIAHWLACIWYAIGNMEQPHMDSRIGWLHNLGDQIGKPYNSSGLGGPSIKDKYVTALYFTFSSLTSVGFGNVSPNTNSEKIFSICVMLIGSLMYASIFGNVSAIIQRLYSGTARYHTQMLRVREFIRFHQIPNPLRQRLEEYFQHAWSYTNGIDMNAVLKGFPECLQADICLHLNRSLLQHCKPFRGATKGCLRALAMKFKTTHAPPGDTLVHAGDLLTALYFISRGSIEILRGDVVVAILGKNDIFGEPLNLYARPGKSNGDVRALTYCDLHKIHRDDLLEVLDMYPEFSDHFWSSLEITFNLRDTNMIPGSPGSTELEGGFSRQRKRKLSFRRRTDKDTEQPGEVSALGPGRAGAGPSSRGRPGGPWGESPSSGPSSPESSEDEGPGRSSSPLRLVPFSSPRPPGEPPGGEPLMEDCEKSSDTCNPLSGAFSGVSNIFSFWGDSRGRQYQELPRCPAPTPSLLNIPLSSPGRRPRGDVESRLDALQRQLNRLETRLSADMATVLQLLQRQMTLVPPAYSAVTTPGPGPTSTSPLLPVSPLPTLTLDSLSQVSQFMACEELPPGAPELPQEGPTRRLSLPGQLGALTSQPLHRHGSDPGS

Compound | hERG current change (%, negative = inhibition) at 1uM
Br.N=c1n(CCN2CCOCC2)c2ccccc2n1CC(=O)c1ccc(Cl)c(Cl)c1 | -69.1%
CC1(C)C(=O)C2(CCCCC2)C(=O)OC1C(=O)c1ccccc1 (stereo not drawn) | 6.81%
COc1ccc2nc(C)cc(N3CCN(c4ccccc4)CC3)c2c1 | -29%
OCC1(Cc2ccccc2)CCN(C2CCN(c3ccc(F)c(F)c3)CC2)CC1 | -124%
Cn1cnnc1SCC(=O)NCc1cccc(C(F)(F)F)c1 | 24.1%
CCOC(=O)Cc1nnc(NC(=O)c2ccco2)s1 | 5.45%
COc1ccc(CNC(=O)C(C)Sc2nc3ccccc3c(=O)n2CC2CCCO2)cc1 (stereo not drawn) | -17.5%
O=C(c1cc(-c2ccncc2)nc2ccc(Br)cc12)N1CCN(c2ccccn2)CC1 | -9.18%
Cc1ccc(CS(=O)(=O)CCC(=O)NCCC(C)C)cc1 | 6.06%
Cn1c2ccccc2c2c(C(=O)NCc3ccco3)cn(C3CCCCC3)c(=O)c21 | 7.44%
C=CCN1C=C2C(=O)C(C)(OC(=O)CCC(=O)OC)C(=O)C(Br)=C2C=C1c1ccc(OC)cc1 (stereo not drawn) | 7.67%
CC(Sc1nc(-c2ccccc2)cc(C(F)(F)F)n1)C(=O)NCc1ccco1 (stereo not drawn) | 4.96%
CC(C)(C)NC(=O)CSCc1ccc(Br)cc1 | 1.24%
CCN(C(=S)Nc1ccc(OC(F)F)cc1)C1CCCCC1 | -1.82%
Cc1cc([N+](=O)[O-])ccc1NCc1ccccc1 | 4.76%
CCN(CC)CCOC(=O)C(Cc1cccc2ccccc12)CC1CCCO1.O=C(O)C(=O)O (stereo not drawn) | -20.2%
CN(C)CCCNC(=O)/C(=C/c1ccc(-c2ccc([N+](=O)[O-])cc2)o1)NC(=O)c1ccccc1 | -52.5%
COc1cc(O)c(C(CCN2CCCC(C)C2)c2ccc(N(C)C)cc2)c(OC)c1 (stereo not drawn) | -9.72%
O=c1c2cc(NC(=S)NCCCN3CCC(Cc4ccccc4)CC3)ccc2nc2n1CCCCC2 | -57.1%
COCCn1c(SCC(=O)N2CCOCC2)nc2ccccc2c1=O | 5.32%
COc1ccc(Nc2nc(N3CCCC3)c3ccccc3n2)cc1.Cl | -15%
COc1ccc(C(=O)C2CCCN(Cc3ccsc3)C2)cc1OC (stereo not drawn) | -38.5%
CCOC(=O)c1c2n(c3c(NCc4ccccc4)ncnc13)CCCC2 | -70.3%
Cc1oc(-c2ccc(Cl)cc2)nc1CN1CCCC(C(=O)NCc2ccco2)C1 (stereo not drawn) | -56.4%
CCOC(=O)C1(CCc2ccccc2)CCN(Cc2ccco2)CC1 | -42.7%
Cc1[nH]n(-c2ccccc2)c(=O)c1C=Nc1ccc(S(=O)(=O)Nc2nccs2)cc1 | 12.2%

Compound | hERG current change (%, negative = inhibition) at 1uM
COc1cc(N/C(N)=N/c2nc(C)cc(C)n2)c(OC)cc1Cl | -17.2%
O=C(Nc1ccccc1N1CCN(C(=O)c2ccccc2)CC1)c1ccc(Cl)cc1 | -7.21%
OC1(c2ccc(Cl)cc2)CCN(Cc2cn[nH]c2-c2ccc(F)cc2)CC1 | -27.2%
COc1ccc(C(=O)C2CCCN(Cc3cccn3-c3cccnc3)C2)cc1OC (stereo not drawn) | -34.9%
NC(=O)CC(NC(=O)Cc1cccc2ccccc12)c1ccc(NCCCN2CCCC2=O)c([N+](=O)[O-])c1 (stereo not drawn) | 8.49%
CC(=O)c1ccc(NC(=O)/C(=C\c2ccco2)NC(=O)c2ccco2)cc1 | 4.96%
COc1ccc(CCNCC(O)COc2cccc(C(C)=O)c2)cc1OC.O=C(O)C(=O)O (stereo not drawn) | 16%
COc1ccc2c(c1)Sc1ccccc1N2CCN(C)C.O=C(O)C(=O)O | 2.44%
O=C(OCc1nnc(-c2ccc([N+](=O)[O-])cc2)o1)C1CC(=O)N(CCc2ccccc2)C1 (stereo not drawn) | -17.8%
COc1ccc(/C(N)=N/OC(=O)CCc2ccccc2)cc1 | 4.26%
Cc1cc(C)c(CN2CCN(Cc3ccc(C)o3)C(CCO)C2)c(-n2cccn2)c1 (stereo not drawn) | -70.9%
Cc1ccc2oc(=O)cc(CN3CCN(C/C=C/c4ccccc4)CC3)c2c1 | -53.7%
Cc1ccc(-c2nn(-c3ccccc3)cc2/C=N/n2c(-c3cccs3)n[nH]c2=S)cc1 | 15%
CCCCSc1nnc(-c2cc(Br)ccc2N)c(=O)[nH]1 | 0.939%
COc1ccc(CCn2c(=N)c(C(=O)NC3CCCC3)cc3c(=O)n4cccc(C)c4nc32)cc1 | -79.9%
Cc1ccc(C#CC[N+]2(C)CCCCC2)cc1.[Br-] | 14.2%
CCCc1cc(C(=O)Nc2ccc(Cl)cn2)cs1 | 9.72%
Cc1ccc(S(=O)(=O)N(CC(O)CN2CCOCC2)c2cc(Cl)ccc2Cl)cc1.Cl (stereo not drawn) | -2.22%
Cc1ccc(S(=O)(=O)Nc2cccc(/C=C/C(=O)O)c2)cc1 | 17%
O=C(COc1ccccc1)Nc1ccccc1C(=O)NCc1ccco1 | 6.35%
O=C1c2ccccc2C(=O)c2c1cccc2N1CCN(CCO)CC1 | -64.7%
O=C(NCCS(=O)(=O)NCc1ccccn1)c1ccccc1 | 8.81%
COc1cc(C2SCCS2)cc(Br)c1Oc1ncccc1[N+](=O)[O-] | 10.3%
COc1ccc(S(=O)(=O)N2CCN(Cc3ccc(Cl)cc3)CC2)cc1 | -4.05%
CCOC(=O)C1=C(OCc2ccc(Cl)cc2)C2C=C(C)C=CC2N=C1 (stereo not drawn) | -18.1%
